High-throughput results (PubChem)
Compounds with a hit are over-represented: about 3.8% of the library has one in this group of screens.
HEK293 cAMP cs: qHTS Assay for Agonists of the Thyroid Stimulating Hormone Receptor: Activators of Intracellular cAMP Concentrations in Parental HEK 293; parental HEK293 CNG cAMP sensor, membrane potential fluorescence; Potency, µM (titrated, usually from 57.1 µM), without a hit: at the highest dose activation, usual class: activators; actives 2.5% (n = 73,000); AID 938, 2007; also: potency is read from the fitted curve at half-maximal effect; % of control where 0% means no effect; nearly all actives have a fitted effect of over 55% in size
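Parental HEK 293 cells stably expressing a cAMP-gated CNG channel were loaded with membrane potential dye containing 100 uM RO 20-1724 for 60 min. Compound added for 30 min; depolarization read as fluorescence intensity at 590 nm.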
HBB splice mod: qHTS Assay for Modulators of Hemoglobin Beta Chain Splicing; HBB splicing reporter cell assay, activation; EGFP reporter with mutant IVS2-654 intron; response scale: normalised to 500 nM splice-correcting PNA; Potency, µM (doses to about 46.1 µM), for the others: top-dose activation, most hits filed as activators; actives 0.06% (n = 65,000); AID 925, 2007; also: potency is read from the fitted curve at half-maximal effect; 0% is about no effect
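Compounds were applied for 2 days to HeLa EGFP-654 cells, 500/well in Optimem with 2% FCS. The reporter's EGFP is disrupted by mis-splicing of beta-globin intron IVS2-654. Readout: summed well GFP fluorescence from 488 nm laser scanning; reference was 500 nM antisense […] 654 PNA.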
Epigenetic mod: qHTS Assay for Epigenetic Modulators. mouse C127i GFP locus derepression, cytometry, 30 h. Potency, µM (doses to about 46.1 µM), for inactives: at the highest dose GFP derepression (activation). actives 0.09% (n = 68,000); also: % of control where 0% means no effect
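Murine C127i mammary cells carrying a silenced, stably integrated CMV-driven GFP reporter were treated with compound for 30 hours at 37 C. After PBS washes, GFP-positive cells were counted by laser-scanning microplate cytometry.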
Ub-GFP proteasome: Ubiquitin-GFP Assay. Ubiquitin-GFP reporter cells, proteasome inhibition, GFP fluorescence; response scale: untreated = 0%, 10 µM MG-132 = 100%. Potency, µM (top dose mostly 45.9 µM), inactives show at the top dose activation (GFP accumulation), hits mostly activators. 67,000 tested, under 10 active. AID 526, 2006; active = well fitted activation curve with a large enough effect, not every such curve was filed as active; inconclusive = small, poorly fitted or top-dose-only effect, or another doubt; inactive = no such curve, though single readings can be large or run the other way; also: potency is read from the fitted curve at half-maximal effect
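GFP accumulation read-out: laser plate cytometry counting ubiquitin(G76V)-GFP-expressing U2OS cells after 4 hr compound exposure at 37 °C. Titrations spanned 46 uM to 2.9 nM; 0% = basal, 100% = 10 uM MG-132; concentration-response curves fitted.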
TSHR agonist: qHTS Assay for Agonists of the Thyroid Stimulating Hormone Receptor. HEK293-CNG-TSHR cells (CNG channel as cAMP sensor), membrane potential dye, cAMP. actives 0.48% (n = 73,000). Thyrotropin receptor (Homo sapiens), P16473. Potency, µM (titrated, usually from 57.1 µM), for the others: top-dose activation, usual class: activators. AID 926, 2007; active = well fitted activation curve with a large enough effect in the main read-out, with a control signal flat, not every such curve was filed as active; inconclusive = small, poorly fitted or top-dose-only effect, or a change in a side signal; inactive = no such curve, though single readings can be large or run the other way; % of control where 0% means no effect;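 also: the control signal comes from parental cells without the receptor; potency is read from the fitted curve at half-maximal effect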
Target sequence (P16473 whole entry, looked up): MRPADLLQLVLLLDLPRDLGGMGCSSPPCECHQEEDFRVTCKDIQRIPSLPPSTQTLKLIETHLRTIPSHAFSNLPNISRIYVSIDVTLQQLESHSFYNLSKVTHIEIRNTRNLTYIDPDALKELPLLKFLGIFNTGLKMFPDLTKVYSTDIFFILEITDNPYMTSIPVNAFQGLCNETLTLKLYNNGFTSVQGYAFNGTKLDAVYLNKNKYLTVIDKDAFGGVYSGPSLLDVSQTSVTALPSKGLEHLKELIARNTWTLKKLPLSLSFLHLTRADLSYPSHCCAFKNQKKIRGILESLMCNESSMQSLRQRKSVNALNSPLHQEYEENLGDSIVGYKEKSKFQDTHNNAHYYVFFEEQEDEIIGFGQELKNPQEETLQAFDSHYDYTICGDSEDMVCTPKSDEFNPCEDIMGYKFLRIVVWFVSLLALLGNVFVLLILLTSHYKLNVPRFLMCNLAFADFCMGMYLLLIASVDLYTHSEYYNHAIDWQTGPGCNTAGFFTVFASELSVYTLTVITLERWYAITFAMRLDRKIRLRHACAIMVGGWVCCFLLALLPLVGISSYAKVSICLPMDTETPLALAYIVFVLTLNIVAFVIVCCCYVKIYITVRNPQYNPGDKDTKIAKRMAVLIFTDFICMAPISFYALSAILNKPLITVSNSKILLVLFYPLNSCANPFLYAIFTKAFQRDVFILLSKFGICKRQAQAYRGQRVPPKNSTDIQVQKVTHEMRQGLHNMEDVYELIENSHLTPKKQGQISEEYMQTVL
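HEK 293 cells stably expressing TSHR and a cAMP-gated CNG channel; parental CNG-only cells as counterscreen. Cells preloaded 60 min with membrane potential dye plus 100 uM RO 20-1724, then compound 30 min; fluorescence read at 590 nm.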
ERK AVP inh: qHTS Assay for Inhibitors of the ERK Signaling Pathway using a Homogeneous Screening Assay; HEK293-V1b, vasopressin-stimulated pERK AlphaScreen; Potency, µM (series often up to 57.5 µM), for inactives: at the top dose activity, negative = inhibition, actives largely listed as inhibitors; actives 0.99% (n = 72,000); AID 995, 2007; also: potency is read from the fitted curve at half-maximal effect; % is scaled to controls: 0 for no effect and ±100 for the full control effect; nearly all actives have a fitted effect of over 55% in size
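Overnight-seeded V1b-HEK293 cells in 1% FBS got compound, then vasopressin (25 nM final, 5 min, 37C), then lysis buffer. AlphaScreen detection of phospho-ERK; activity normalized to basal and full-stimulation controls.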
Numbers without * were called inactive; ? = inconclusive; · = no result given; [ ] = another dose, or the depositor's remark. Unless noted, calls follow the shape of the dose curve; as a rule, active = well fitted curve in the direction sought with a large enough effect; inconclusive = small, poorly fitted or top-dose-only effect, or another doubt; inactive = no such curve, though single readings can be large; an effect the other way counts as inactive or inconclusive.

SMILES	HEK293 cAMP cs	HBB splice mod	Epigenetic mod	Ub-GFP proteasome	TSHR agonist	ERK AVP inh
Fc1ccc(Nc2ccnc(-c3ccoc3)n2)cc1	1%	1%	-1%[9.22 µM]	-4%	6%	32µM*
CCCN1C[C@@H](CSC)C[C@H]2c3cccc4[nH]cc(c34)C[C@@H]21	11%	-1%	0%	0%	-20%	3%
Cc1ccc(C2C3CSCC=C3C(C#N)=C(N)C2(C#N)C#N)cc1 (stereo not given)	-2%	?	2%	11%	25µM*	8%
CN1CCc2c(sc3c2C(=O)NC(/C=C/c2ccco2)N3)C1 (stereo not given)	-16%	2%[0.369 µM]	2%	-3%	-21%	16µM*
CCCn1c(C)nc2c(Nc3ccccc3)nc(C)nc21	13%	-1%	·	-2%	-2%	?
N#Cc1nc(COc2ccccc2F)oc1NCc1ccc(F)cc1	?	0%	-2%	-3%	?	?
COC(=O)[C@@]1(Cc2ccccc2)[C@H]2c3cc(C(=O)N4CCCC4)n(Cc4cccc5ccccc45)c3C[C@H]2CN1C(=O)c1ccccc1	1.6µM*	-1%	·	·	?	-4%
O=C(Nc1ccccc1N1CCCCC1)c1cccs1	25µM*	0%	2%	7%	?	34%
COC(=O)CSc1ncc(C#N)c(N)n1	-3%	·	-1%	-4%	-1%	16%
CCC(c1nnnn1Cc1cccs1)N1CCN(c2nc3ccccc3s2)CC1 (stereo not given)	32µM*	0%[57.5 µM]	-1%	-3%	?	?
Cc1noc(C)c1-c1nccc(N(C)C)n1	10%	1%	-9%[9.22 µM]	-6%	5%	-3%
O=C(c1ccco1)N1CCC2(CCCN(c3ccccn3)C2)CC1	?	3%	5%[9.22 µM]	-13%	?	9%
Cc1noc(C)c1C(=O)N1CCC2(CC1)CCN(c1cccc(-c3ccccc3)c1)CC2	-3%	1%	-2%[9.22 µM]	-2%	-5%	-16%
Cc1ccc(-c2nnc(CSc3nnc(COc4ccccc4)n3-c3ccccc3)o2)cc1	25µM*	·	3%	-2%	?	2%
Fc1ccc(Cn2nnnc2CN2CCN(C3CCCCC3)CC2)cc1	10µM*	1%	-1%	6%	?	5%
COC(=O)NC(/C(C(=O)OC)=C(\C)NCc1ccccc1)c1ccccc1 (stereo not given)	3%[11.4 µM]	4%[9.22 µM]	·	·	3%[11.4 µM]	-5%[11.5 µM]
C=C1CC[C@H]2C(C)(C)[C@H](O)CC[C@]2(C)[C@@H]1COc1ccc2ccc(=O)oc2c1	?	·	-2%[9.22 µM]	2%	?	·
O=[N+]([O-])c1ccc(-c2nc(-c3ccc(F)cc3)c(-c3ccncc3)[nH]2)cc1	·	·	·	·	·	20µM*
COc1ccc(CCNc2ncnc3c2oc2ccccc23)cc1OC	13µM*	5%[0.369 µM]	0%	-3%	?	32µM*
Nc1nonc1-c1nc2ccccc2n1CC(=O)N1CCN(c2ccc(F)cc2)CC1	25µM*	0%	0%	-2%	?	-7%
CCN1C(=O)CC(N2CCN(c3ccc(C(=O)c4ccccc4)cc3)CC2)C1=O (stereo not given)	12%	6%	10%	-4%	14%	16µM*
CCc1c(C)c2ccc(OCC(=O)OC(C)C)c(C)c2oc1=O	25µM*	4%	3%	3%	?	?
Cc1ccc2ccccc2c1COC(=O)c1nonc1N	16µM*	0%	6%	11%	?	-5%
COc1ccc(O[C@H]2C=C[C@@H](c3ccccc3)O[C@H]2COC(=O)CC/C(C)=N/OCC[C@@H]2C=C[C@H](OC(C)=O)[C@H](COC(C)=O)O2)cc1	9%[11.4 µM]	0%[9.22 µM]	·	·	6%[11.4 µM]	3%[11.5 µM]
CCOC(=O)c1ccccc1NC(=O)c1cc2sccc2n1C	?	·	0%	2%	?	9%
SMILES	HEK293 cAMP cs	HBB splice mod	Epigenetic mod	Ub-GFP proteasome	TSHR agonist	ERK AVP inh
O=C(O)[C@H]1CN[C@H](C(=O)O)C1	11%	·	3%	0%	14%	14%
CC(c1ccco1)N(C(=O)COc1ccc(Cl)cc1Cl)c1ccccn1 (stereo not given)	25µM*	0%[57.5 µM]	-3%	-2%	?	5%
COc1ccc(OC)c(CCNC(=O)CS(=O)(=O)Cc2nc(-c3ccccc3C)oc2C)c1	16µM*	-1%	2%	-4%	?	9%
C=C(CC1([C@@H](NP(=O)(c2ccccc2)c2ccccc2)[C@H]2C[C@@H]2CCN(C(=O)OCC)S(=O)(=O)c2ccc(C)cc2)CC1)c1ccccc1	13%	2%	·	·	1%	8%
Cc1ccc(OCc2nc(C#N)c(NCc3ccc4c(c3)OCO4)o2)cc1	16µM*	·	5%	-1%	?	?
COc1ccccc1S(=O)(=O)Cc1ccc(C(=O)N2CCN(c3ccc(C)cc3)C(C)C2)o1 (stereo not given)	-2%	-2%	·	9%	12%	25µM*
CCC1=C2CC[C@H]3C(=O)NC(=O)[C@H]3[C@H]2[C@@]2(Cc3ccccc3)C(=NCC3CC3)OC(=O)N2C1=O	·	·	·	·	·	8%
Oc1ccccc1NCC(O)Cn1ccc2ccccc21 (stereo not given)	-50%	8%[57.5 µM]	?	2%	?	-6%
CC(C)C(c1nnnn1Cc1ccco1)N1CCN(C2CCCC2)CC1 (stereo not given)	?	-2%	5%	-4%	?	13%
CC1(C)CCCC2(C)C3C(O)CC2(C)C(O)C31 (stereo not given)	·	·	·	·	·	11%
O=C1c2ccccc2C(Nc2ccc3c(c2)OCCO3)N1c1ccccn1 (stereo not given)	26%	0%	·	-15%	19%	-2%
